From PubChem BioAssay (Tox21)
Records with an inconclusive call do not appear. A call without a number means that no potency is given here. More than one record can exist for a structure, and the calls need not agree. Active and inactive are the calls of the source. The call rests on the fitted dose curve; in most records, active means well fitted curve in the direction sought with a large enough effect in the repeat runs; inconclusive means weak or mixed curves; inactive means no such curve, though single readings can be large; an effect the other way counts as inactive or inconclusive.

What was measured:
[1] = Human pregnane X receptor (PXR) small molecule agonists, qHTS cell viability counter screen (AID 1346977); further: nearly all actives have a fitted effect of over 50% in size; further: potency means the concentration at half of the fitted maximal effect
Method in brief: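 HepG2 cells stably carrying the PXR-Luc reporter are cultured with 5% charcoal-stripped FBS and treated with compounds for 24hr. CellTiter-Fluor is added at 23hr and fluorescence is read after 1hr.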

[2] = Caspase-3/7 induction in HepG2 cells by small molecules, qHTS assay (AID 1346978); further: nearly all actives have a fitted effect of over 15% in size; further: potency means the concentration at half of the fitted maximal effect
Method in brief: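 Wild-type HepG2 cells, 2,000/well, settled 5 hr at 37 C and 5% CO2, then compound-treated for 17 hr; caspase-3/7 activity read by luminescent Caspase-Glo 3/7 after 30 min at room temperature.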

[3] = Caspase-3/7 induction in CHO-K1 cells by small molecules, qHTS cell viability counter screen (AID 1346979); further: nearly all actives have a fitted effect of over 35% in size; further: potency means the concentration at half of the fitted maximal effect
Method in brief: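 Seeding: 1,500 CHO-K1 cells/well. Rest: 5hr, 37C. Treatment: compounds in DMSO, 16hr. Read: CellTiter-Fluor, 1hr, fluorescence.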

[4] = Caspase-3/7 induction in CHO-K1 cells by small molecules, qHTS assay (AID 1346980); further: nearly all actives have a fitted effect of over 15% in size
Method in brief: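 Wild-type CHO-K1 cells exposed to compounds for 17hr at 37 C, 5% CO2. Caspase-3/7 activity then measured by Caspase-Glo 3/7 luminescence after 30min at room temperature.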

[5] = Caspase-3/7 induction in HepG2 cells by small molecules, qHTS cell viability counter screen (AID 1346981); further: nearly all actives have a fitted effect of over 30% in size; further: potency means the concentration at half of the fitted maximal effect
Method in brief: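 Cell viability is measured as a cytotoxicity counter screen alongside the Caspase-Glo 3/7 readout in identical wells. Wild-type HepG2 cells are treated with test compounds for 16 hr at 37 C before CellTiter-Fluor addition and a 1-hr incubation.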

[6] = target: Nuclear receptor subfamily 1 group I member 2 (Homo sapiens) (UniProt O75469); assay: Human pregnane X receptor (PXR) small molecule agonists, qHTS assay (AID 1346982); further: nearly all actives have a fitted effect of over 35% in size; further: potency means the concentration at half of the fitted maximal effect
Nuclear receptor subfamily 1 group I member 2 (Homo sapiens), sequence (O75469 whole entry, looked up): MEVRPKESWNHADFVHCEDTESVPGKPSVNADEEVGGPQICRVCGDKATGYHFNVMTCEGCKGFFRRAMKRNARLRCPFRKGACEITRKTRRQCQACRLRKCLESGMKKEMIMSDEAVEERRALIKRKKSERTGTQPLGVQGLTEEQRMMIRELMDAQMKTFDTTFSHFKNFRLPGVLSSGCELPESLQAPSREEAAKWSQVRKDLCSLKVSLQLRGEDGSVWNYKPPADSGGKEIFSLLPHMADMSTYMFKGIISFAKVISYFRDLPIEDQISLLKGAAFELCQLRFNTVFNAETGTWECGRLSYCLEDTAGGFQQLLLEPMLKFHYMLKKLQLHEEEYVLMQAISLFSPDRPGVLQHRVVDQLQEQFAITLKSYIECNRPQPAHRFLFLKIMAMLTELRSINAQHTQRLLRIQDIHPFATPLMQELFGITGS
Method in brief: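 Cells: HepG2 stably carrying PXR-Luc. Medium held 5% charcoal-stripped FBS. Compounds in DMSO added after 5 hr plating, incubated 24 hr, then luminescence quantified with ONE-Glo.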

[7] = target: Cytochrome P450 2D6 (Homo sapiens) (UniProt P10635); assay: Cytochrome P450 Family 2 Subfamily D Member 6 (CYP2D6) small molecule antagonists: luciferase reporter qHTS assay (AID 1671196); further: nearly all actives have a fitted effect of over 50% in size; further: potency means the concentration at half of the fitted maximal effect
Cytochrome P450 2D6 (Homo sapiens), sequence (P10635 whole entry, looked up): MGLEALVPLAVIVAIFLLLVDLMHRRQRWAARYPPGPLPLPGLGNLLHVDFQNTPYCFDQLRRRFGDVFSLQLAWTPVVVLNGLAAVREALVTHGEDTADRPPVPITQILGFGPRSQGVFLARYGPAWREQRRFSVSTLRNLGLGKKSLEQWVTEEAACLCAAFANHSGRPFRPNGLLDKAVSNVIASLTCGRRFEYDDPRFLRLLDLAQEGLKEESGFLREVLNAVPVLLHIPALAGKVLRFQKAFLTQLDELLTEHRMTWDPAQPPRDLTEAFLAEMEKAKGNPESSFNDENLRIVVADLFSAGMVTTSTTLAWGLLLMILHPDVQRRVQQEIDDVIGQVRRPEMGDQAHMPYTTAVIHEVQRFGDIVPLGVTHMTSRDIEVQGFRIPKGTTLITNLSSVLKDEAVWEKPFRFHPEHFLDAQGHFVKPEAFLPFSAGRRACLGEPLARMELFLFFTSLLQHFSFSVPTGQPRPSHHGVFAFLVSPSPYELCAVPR
Method in brief: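 Enzyme and proluciferin substrate were first combined with test chemical for 10 min at room temperature. Adding NADPH regeneration solution started a 1 h reaction, stopped with luciferin detection reagent and read by luminescence 20 min later.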

[8] = target: Nuclear receptor subfamily 1 group I member 2 (Rattus norvegicus) (UniProt Q9R1A7); assay: Rat pregnane X receptor (rPXR) activation by small molecules, qHTS assay (AID 1346983); settings: rPXR luciferase reporter cells, One-Glo luminescence, 24 h; max activation: stronger effect = higher value; further: nearly all actives have a fitted effect of over 20% in size
Nuclear receptor subfamily 1 group I member 2 (Rattus norvegicus), sequence (Q9R1A7 whole entry, looked up): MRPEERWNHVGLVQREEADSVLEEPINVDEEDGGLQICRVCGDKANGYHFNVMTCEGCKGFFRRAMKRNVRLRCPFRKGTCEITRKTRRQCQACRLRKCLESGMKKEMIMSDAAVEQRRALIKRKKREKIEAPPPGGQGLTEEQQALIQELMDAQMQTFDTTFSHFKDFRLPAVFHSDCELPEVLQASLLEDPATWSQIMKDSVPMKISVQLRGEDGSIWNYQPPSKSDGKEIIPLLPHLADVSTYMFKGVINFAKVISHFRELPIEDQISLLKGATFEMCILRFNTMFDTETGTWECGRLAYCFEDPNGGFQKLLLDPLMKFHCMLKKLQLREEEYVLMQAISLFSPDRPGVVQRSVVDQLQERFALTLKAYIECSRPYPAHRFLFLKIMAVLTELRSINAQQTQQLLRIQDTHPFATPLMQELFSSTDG
Method in brief: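 Cell-based rPXR activation assay: rPXR cells, 2,000 per well, rested 5hr at 37 C, then exposed to compounds in DMSO for 24 hr at 37 C. Luciferase activity read by One-Glo luminescence after 30 min at room temperature.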

Structure (SMILES)	Potency [1]	Potency [2]	Potency [3]	Potency [4]	Potency [5]	Potency [6]	Potency [7]	max activation [8]
CCCCCC#CC(=O)OC	inactive	inactive	inactive	inactive	inactive	inactive	inactive	
CCCCCCCCC(CCCCCC)C(=O)O (stereo not drawn)	inactive	inactive	inactive	inactive	inactive	inactive	inactive	
Nc1ccc(N=Nc2ccccc2)c(N)c1	33.6 µM (active)	inactive	59.8 µM (active)	inactive	53.3 µM (active)	1.69 µM (active)	2.2 µM (active)	
CCc1ccccc1	inactive	inactive	inactive	inactive	inactive	inactive	inactive	
CC(O)c1ccccc1 (stereo not drawn)	inactive	inactive	inactive	inactive	inactive	inactive	inactive	
CCCCCCCCCCCCCCN(CCO)CCO	61.1 µM (active)	30.6 µM (active)	27.3 µM (active)	inactive	68.6 µM (active)	12.2 µM (active)	7.96 µM (active)	
Nc1nnc(-c2ccc([N+](=O)[O-])o2)o1	27.3 µM (active)	inactive	54.5 µM (active)	inactive	68.6 µM (active)	inactive	39.9 µM (active)	
Cc1c(C)c2c(c(C)c1OC(=O)CCC(=O)OCCO)CC[C@@](C)(CCC[C@H](C)CCC[C@H](C)CCCC(C)C)O2	inactive	inactive	inactive	inactive	inactive	inactive	inactive	
CCC(C)COC(=O)CC(C)C (stereo not drawn)	inactive	inactive	inactive	inactive	inactive	inactive	inactive	
CCC(=O)OC	inactive	inactive	inactive	inactive	inactive	inactive	inactive	
O=C1NCCN1CCO	inactive	inactive	inactive	inactive	inactive	inactive	inactive	
O=[N+]([O-])c1cc(C2CCCCC2)c(O)c([N+](=O)[O-])c1	4.31 µM (active)	inactive	7.67 µM (active)	inactive	15.3 µM (active)	8.61 µM (active)	31.6 µM (active)	
Cc1cscn1	inactive	inactive	inactive	inactive	inactive	inactive	inactive	
c1ccc2c(c1)CCc1ccccc1N2	inactive	inactive	inactive	inactive	inactive	61.4 µM (active) and inactive	inactive	
CC(=O)OCC[N+](C)(C)C	inactive	inactive	inactive	inactive	inactive	inactive	inactive	
Brc1cc(Br)c(Oc2cc(Br)c(Br)cc2Br)cc1Br	inactive	inactive	inactive	inactive	inactive	29.9 µM (active)	inactive	
Oc1cccc(Nc2ccccc2)c1	inactive	inactive	inactive	inactive	inactive	63.8 µM (active)	37.1 µM (active)	
O=C(Nc1cccc2c(=O)cc(-c3nn[nH]n3)oc12)c1ccc(OCCCCc2ccccc2)cc1	inactive	inactive	inactive	inactive	inactive	inactive	inactive	
O=c1[nH]ncc2ccccc12	inactive	inactive	inactive	inactive	inactive	inactive	inactive	
CC(=O)Nc1cc(S(=O)(=O)O)cc2cc(S(=O)(=O)O)c(N=Nc3ccccc3)c(O)c12	21.7 µM (active)	inactive	27.3 µM (active)	inactive	24.3 µM (active)	inactive	35.6 µM (active)	
CC1(C)[C@@H](OC(=O)CCC(=O)O)CC[C@]2(C)[C@H]3C(=O)C=C4[C@@H]5C[C@@](C)(C(=O)O)CC[C@]5(C)CC[C@@]4(C)[C@]3(C)CC[C@@H]12	inactive	inactive	inactive	inactive	inactive			-0.478% (inactive)
C=CC(C)(CCC=C(C)C)OC(=O)CC(C)C (stereo not drawn)	inactive	inactive	inactive	inactive	inactive	inactive	inactive	
O=C(Cn1ccnc1[N+](=O)[O-])NCCO	inactive	inactive	inactive	inactive	inactive	inactive	inactive	
C=COCC(C)C	inactive	inactive	inactive	inactive	inactive	inactive	inactive	
CC1=C(Br)C(=O)C(Br)=C/C1=C(/c1ccccc1S(=O)(=O)O)c1cc(Br)c(O)c(Br)c1C	20.8 µM (active)	inactive	18.6 µM (active)	inactive	37 µM (active)	inactive	21.6 µM (active)	
Oc1cc2c(cc1O)[C@H]1c3ccc(O)c(O)c3OC[C@@]1(O)C2	27.6 µM (active)	inactive	27.6 µM (active)	inactive	55.1 µM (active)	inactive	36 µM (active)	
Cc1ccc(C(C)(C)O)cc1	inactive	inactive	inactive	inactive	inactive	inactive	inactive	
